This is an account of results in PubChem BioAssay (Tox21).

The nature of assay [1]: qHTS assay to identify small molecule agonists of the progesterone receptor (PR) signaling pathway - cell viability counter screen (AID 1346799; calls by dose curve; further: nearly all actives have a fitted effect of over 45% in size; further: potency means the concentration at half of the fitted maximal effect). A digest of the protocol: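 PR-UAS-bla HEK293T cells, 3,000 per well in medium with 2% charcoal-stripped FBS, were preincubated 6 hr at 37C, then exposed to compounds for 16 hr; viability was read as CellTiter-Glo luminescence after 30 min at room temperature.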

A short description of assay [2]: qHTS assay to identify small molecule antagonists of the TGF-beta/Smad signaling pathway - cell viability counter screen (AID 1346824). Further: nearly all actives have a fitted effect of over 50% in size. A digest of the protocol:
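SBE-bla HEK 293T cells were plated overnight at 37 C, then given compounds in DMSO plus TGF-beta1 (added as 0.25 ng/mL solution) for 5 hr. After the bla read, CellTiter-Glo was added to the same wells and luminescence read after 30 min at room temperature.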

Assay [3] in a line: qHTS assay to identify small molecule agonists of the TGF-beta/Smad signaling pathway - cell viability counter screen (AID 1346829). Further: top concentration of the series differs between compounds; nearly all actives have a fitted effect of over 45% in size. A digest of the protocol: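 CellTiter-Glo luminescence readout; SBE-bla HEK 293T cells, overnight plating, compound 5 hr at 37 C/5% CO2, then bla substrate 2 hr RT, then CellTiter-Glo 30 min RT.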
The nature of assay [4]: qHTS assay to identify small molecule agonists of the TGF-beta/Smad signaling pathway (AID 1346859; active means well fitted activation curve with a large enough effect in the signal ratio in the repeat runs, not every such curve was filed as active; the % refers to the signal ratio; further: series mostly up to about 77 µM). A digest of the protocol:
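HEK 293T cells stably carrying a beta-lactamase reporter driven by the Smad binding element were seeded overnight, exposed to DMSO-dissolved compounds for 5 hr at 37 C, 5% CO2, then loaded with FRET substrate for 2 hr at room temperature.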

The target of assay [5] is Thyrotropin-releasing hormone receptor (Homo sapiens) (UniProt P34981). The experiment in a line: qHTS assay to identify small molecule antagonists of the thyrotropin-releasing hormone receptor (TRHR) signaling pathway (AID 1346877; active means well fitted inhibition curve with a large enough effect in the repeat runs, not every such curve was filed as active; further: series mostly up to about 51 µM). A digest of the protocol:
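Kinetic fluorescence (3 min, 1 s resolution) following stimulation with TRH at 1 nM final; HEK293 cells bearing human TRHR; 5 min compound preincubation at RT; concentration-response over 15 points, triplicates.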

Assay [6] in a line: Human pregnane X receptor (PXR) small molecule agonists, qHTS cell viability counter screen (AID 1346977). Further: nearly all actives have a fitted effect of over 50% in size. A digest of the protocol:
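PXR-Luc HepG2 cells in medium with 5% charcoal-stripped FBS were pre-incubated 5hr, then exposed to compounds for 24hr at 37C. Viability was read in the same wells by CellTiter-Fluor fluorescence, reagent added after 23hr with a 1hr incubation.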

Assay [7] can be described thus: Caspase-3/7 induction in HepG2 cells by small molecules, qHTS assay (AID 1346978). Further: nearly all actives have a fitted effect of over 15% in size. A digest of the protocol: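 Wild-type HepG2 cells (2,000/well) were settled 5 h at 37 C, 5% CO2, then exposed to compounds in DMSO for 17 h. Caspase-3/7 activity was read by luminescence 30 min after adding Caspase-Glo 3/7 reagent at room temperature.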
Assay [8] can be described thus: Caspase-3/7 induction in CHO-K1 cells by small molecules, qHTS cell viability counter screen (AID 1346979). Further: nearly all actives have a fitted effect of over 35% in size. In outline: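 Wild-type CHO-K1 cells were seeded at 1,500 per well, rested 5hr at 37 C, then exposed to compounds in DMSO. After 16hr, CellTiter-Fluor reagent was added and fluorescence read 1hr later as the viability measure.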
Assay [9] can be described thus: Caspase-3/7 induction in CHO-K1 cells by small molecules, qHTS assay (AID 1346980). Further: nearly all actives have a fitted effect of over 15% in size. In outline:
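Wild-type cells were seeded at 1,500 per well and settled 5 hr at 37 C, 5% CO2, then exposed to DMSO-dissolved compounds for 17 hr. Caspase-Glo 3/7 reagent was added, and luminescence was read after 30min at room temperature.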

The target of assay [10] is Thyrotropin-releasing hormone receptor (Homo sapiens) (UniProt P34981). The experiment in a line: qHTS assay to identify small molecule agonists of the thyrotropin-releasing hormone receptor (TRHR) signaling pathway (AID 1346891; calls by dose curve; further: series mostly up to about 58 µM). A digest of the protocol: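 TRHR-expressing HEK293 cells were plated 18 h at 37 °C/5% CO2, loaded with calcium dye 2 h at 37 °C, then given compound in DMSO; fluorescence was read kinetically for 3 min at 1 s intervals.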
Thyrotropin-releasing hormone receptor (Homo sapiens), sequence (P34981 whole entry, looked up): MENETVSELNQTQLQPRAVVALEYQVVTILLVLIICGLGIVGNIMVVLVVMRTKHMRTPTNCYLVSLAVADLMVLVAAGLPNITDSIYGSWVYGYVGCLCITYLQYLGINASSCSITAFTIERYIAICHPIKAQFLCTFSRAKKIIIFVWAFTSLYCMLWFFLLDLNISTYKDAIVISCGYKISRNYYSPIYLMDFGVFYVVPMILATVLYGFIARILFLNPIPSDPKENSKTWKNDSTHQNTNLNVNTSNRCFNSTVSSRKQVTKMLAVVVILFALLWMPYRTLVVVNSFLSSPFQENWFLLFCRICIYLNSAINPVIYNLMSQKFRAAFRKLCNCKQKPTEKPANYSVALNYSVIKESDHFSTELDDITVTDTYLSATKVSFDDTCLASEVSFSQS

Inconclusive results are not listed. A structure can be active in one record and inactive in another. Activity calls are given as the source filed them. Unless noted, the call rests on the fitted dose curve; in most records, active means well fitted curve in the direction sought with a large enough effect in the repeat runs; inconclusive means weak or mixed curves; inactive means no such curve, though single readings can be large; an effect the other way counts as inactive or inconclusive.

Turning to `CCN(CC)c1ccccc1`, the Potency result in assay [1], in assay [2], in [4], in assay [6] and in [8] was “inactive” in each case. Moreover, the call in assay [3], in [5], in assay [7] and in [9] was inactive.
Turning to `CN(C)CCO`, the Potency result in [1], in assay [2], in [4], in assay [6] and in [8] was “inactive” each time. Further, the molecule was called inactive in [3], in [5], in assay [7] and in [9].
For `Nc1ccc(Br)cc1`, the Potency in assay [1] was 27.3 µM (active) and inactive. The Potency result in assay [2], in assay [4], in assay [6] and in assay [8] was “inactive” in each case. The molecule was classed as inactive in assay [3], in [5], in assay [7] and in [9].
As to `ClCc1cccnc1`, the Potency result in [1], in [2], in [4], in [6] and in assay [8] was “inactive” throughout. The call in assay [3], in [5], in [7] and in assay [9] was inactive.
Consider `Cc1ccc(N)cc1N`, for which the Potency result in assay [1], in [2], in assay [4], in assay [10] and in assay [8] was “inactive” in each case. Also, the outcome in assay [3], in assay [5], in [7] and in assay [9] was inactive.
On to `CCNc1nc(NC(C)C)nc(SC)n1`, for which the Potency result in assay [1], in assay [2], in [4], in assay [6] and in assay [8] was “inactive” throughout. In addition, the outcome in assay [3], in [5], in [7] and in [9] was inactive.
Turning to `CCCN(CCC)N=O`, the Potency entry in [1], in assay [2], in assay [4], in assay [6] and in [8] was “inactive” in each case. For the same molecule, the molecule was called inactive in assay [3], in assay [5], in assay [7] and in assay [9].
Consider `c1cc2c3c(cccc3c1)CC2`, for which the Potency result in assay [1], in assay [2], in assay [4], in assay [6] and in [8] was “inactive” throughout. The molecule was classed as inactive in assay [3], in [5], in assay [7] and in [9].
On to `O=S(=O)(c1ccc(O)cc1)c1ccc(O)cc1`, for which the Potency result in assay [1], in [2], in assay [4], in [6] and in assay [8] was “inactive” in each case. The molecule was classed as inactive in assay [3], in assay [5], in [7] and in assay [9].
As for `COP(N)(=O)SC` (configuration not stated), the Potency result in assay [1], in [2], in assay [4], in assay [10] and in [8] was “inactive” throughout. Besides, the call in assay [3], in assay [5], in assay [7] and in [9] was inactive.
For the molecule `O=[N+]([O-])c1ccc(Oc2ccc(Cl)cc2Cl)cc1`, the Potency entry in [1], in assay [2], in assay [4], in assay [10] and in assay [8] was “inactive” throughout. The outcome in [3], in assay [5], in assay [7] and in assay [9] was inactive.
Take `OC(O)C(Cl)(Cl)Cl`: the Potency result in assay [1], in assay [2], in [4] and in assay [8] was “inactive” throughout. Besides, the call in assay [3], in assay [5], in assay [7] and in assay [9] was inactive.
For `CCN(CC)CCO`, the Potency entry in [1], in [2], in assay [4], in [10] and in assay [8] was “inactive” throughout. The result in assay [3], in assay [7] and in assay [9] was inactive.
In the case of `Cc1ccccc1O`, the Potency entry in assay [1], in assay [2], in [4], in assay [10] and in [8] was “inactive” throughout. Moreover, the outcome in assay [3], in assay [7] and in assay [9] was inactive.
In the case of `Oc1ccccc1Cl`, the Potency entry in assay [1], in assay [2], in assay [4], in assay [10] and in assay [8] was “inactive” in each case. For the same molecule, the result in [3], in [7] and in assay [9] was inactive.
For the molecule `CCCCCCCCCl`, the Potency result in assay [1], in [2], in assay [4], in assay [10], in assay [6] and in [8] was “inactive” throughout. Moreover, the molecule was called inactive in assay [3], in [7] and in assay [9].
For the molecule `COC(=O)NS(=O)(=O)c1ccc(N)cc1`, the Potency result in assay [1], in assay [2], in assay [4], in [6] and in [8] was “inactive” each time. The outcome in [3], in assay [7] and in assay [9] was inactive.
Consider `Clc1cccc(Cl)c1Cl`, for which the Potency entry in assay [1], in assay [2], in [4], in assay [10] and in [8] was “inactive” throughout. In addition, the molecule was called inactive in [3], in assay [7] and in [9].
As for `c1ccc(OP(Oc2ccccc2)Oc2ccccc2)cc1`, the Potency entry in [1], in assay [2], in assay [4], in [10] and in assay [8] was “inactive” throughout. Further, the call in [3], in [7] and in assay [9] was inactive.
On to `O=[N+]([O-])c1ccc([As](=O)(O)O)cc1`, for which the Potency result in assay [1], in assay [2], in assay [4], in assay [10] and in [8] was “inactive” in each case. Besides, the outcome in assay [3], in assay [7] and in assay [9] was inactive.
As to `COC(=O)NC(=S)Nc1ccccc1NC(=S)NC(=O)OC`, the Potency entry in assay [1], in [2], in assay [4], in assay [10], in assay [6] and in [8] was “inactive” throughout. The call in assay [3], in assay [7] and in [9] was inactive.
In the case of `CC(C)OC(=O)Nc1ccccc1`, the Potency entry in assay [1], in [2], in assay [4], in assay [10], in assay [6] and in [8] was “inactive” each time. Further, the result in assay [3], in [7] and in assay [9] was inactive.
With `CC(C)(C)OOC(C)(C)C`, the Potency entry in assay [1], in assay [2], in [4], in assay [10] and in [8] was “inactive” each time. For the same molecule, the result in assay [3], in [7] and in assay [9] was inactive.
In the case of `CCOP(OCC)OCC`, the Potency entry in assay [1], in assay [2], in assay [4], in assay [10] and in [8] was “inactive” in each case. The outcome in [3], in assay [7] and in assay [9] was inactive.
With `O=c1[nH]c(=O)[nH]c(=O)[nH]1`, the Potency entry in [1], in assay [2], in assay [4], in assay [10], in assay [6] and in assay [8] was “inactive” in each case. In addition, the molecule was classed as inactive in [3], in assay [7] and in assay [9].
For the molecule `c1ccc2c(c1)oc1ccccc12`, the Potency entry in assay [1], in [2], in assay [4], in assay [10], in assay [6] and in [8] was “inactive” each time. Further, the molecule was classed as inactive in [3], in [7] and in assay [9].
Regarding `CNC(=O)Oc1ccccc1OC(C)C`, the Potency entry in [1], in assay [2], in [4] and in assay [8] was “inactive” throughout. Further, the molecule was called inactive in assay [3], in assay [5], in assay [7] and in [9].
